Results taken from the supplement of paper PMC4466140.

target: AgAbp1; experiment: SPOT peptide array binding signal intensity (averaged, normalized) (arbitrary units (background-subtracted, floor 0; scale differs between SH3 domains)); higher = stronger binding of the SH3 domain to the peptide
How it was run: (§1)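 The binding signal is the normalized, background-subtracted spot intensity averaged over replicates; its arbitrary units differ between domains. It was obtained by incubating 10 μg/ml GST-fused SH3 domains from four yeast species overnight at 4°C in TBS-based blocking buffer on cellulose membranes with synthetic 15-mer peptides, cysteines replaced by serines, then detecting with anti-GST antibody, HRP anti-mouse secondary and luminol.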

Binder | SPOT peptide array binding signal intensity
EVTPKVPERPSRRKT | 377

target: AgBbc1; experiment: as above
How it was run: as §1

Binder | SPOT peptide array binding signal intensity
EVTPKVPERPSRRKT | 2180

target: AgBem1-D1; experiment: as above
How it was run: as §1

Binder | SPOT peptide array binding signal intensity
EVTPKVPERPSRRKT | 13

target: AgBzz1-D1; experiment: as above
How it was run: as §1

Binder | SPOT peptide array binding signal intensity
EVTPKVPERPSRRKT | 819

target: AgBzz1-D2; experiment: as above
How it was run: as §1

Binder | SPOT peptide array binding signal intensity
EVTPKVPERPSRRKT | 136

target: AgCyk3; experiment: as above
How it was run: as §1

Binder | SPOT peptide array binding signal intensity
EVTPKVPERPSRRKT | 1

target: AgFus1; experiment: as above
How it was run: as §1

Binder | SPOT peptide array binding signal intensity
EVTPKVPERPSRRKT | 4.5

target: AgHof1; experiment: as above
How it was run: as §1

Binder | SPOT peptide array binding signal intensity
EVTPKVPERPSRRKT | 21.8

target: AgHse1; experiment: as above
How it was run: as §1

Binder | SPOT peptide array binding signal intensity
EVTPKVPERPSRRKT | 47

target: AgLsb1; experiment: as above
How it was run: as §1

Binder | SPOT peptide array binding signal intensity
EVTPKVPERPSRRKT | 39.9

target: AgLsb4; experiment: as above
How it was run: as §1

Binder | SPOT peptide array binding signal intensity
EVTPKVPERPSRRKT | 2480

target: AgMyo5; experiment: as above
How it was run: as §1

Binder | SPOT peptide array binding signal intensity
EVTPKVPERPSRRKT | 1.25

target: AgNbp2; experiment: as above
How it was run: as §1

Binder | SPOT peptide array binding signal intensity
EVTPKVPERPSRRKT | 44.5

target: AgRvs167; experiment: as above
How it was run: as §1

Binder | SPOT peptide array binding signal intensity
EVTPKVPERPSRRKT | 11.3

target: AgSho1; experiment: as above
How it was run: as §1

Binder | SPOT peptide array binding signal intensity
EVTPKVPERPSRRKT | 8.25

target: AgSla1-D1-D2; experiment: as above
How it was run: as §1

Binder | SPOT peptide array binding signal intensity
EVTPKVPERPSRRKT | ≤ 0

target: AgSla1-D3; experiment: as above
How it was run: as §1

Binder | SPOT peptide array binding signal intensity
EVTPKVPERPSRRKT | 7.75

target: CaAbp1-D1; experiment: as above
How it was run: as §1

Binder | SPOT peptide array binding signal intensity
EVTPKVPERPSRRKT | 324

target: CaAbp1-D2; experiment: as above
How it was run: as §1

Binder | SPOT peptide array binding signal intensity
EVTPKVPERPSRRKT | 620

target: CaBbc1; experiment: as above
How it was run: as §1

Binder | SPOT peptide array binding signal intensity
EVTPKVPERPSRRKT | 2760

target: CaBem1-D1; experiment: as above
How it was run: as §1

Binder | SPOT peptide array binding signal intensity
EVTPKVPERPSRRKT | 24

target: CaBzz1-D1; experiment: as above
How it was run: as §1

Binder | SPOT peptide array binding signal intensity
EVTPKVPERPSRRKT | 1370

target: CaBzz1-D2; experiment: as above
How it was run: as §1

Binder | SPOT peptide array binding signal intensity
EVTPKVPERPSRRKT | 406

target: CaCyk3; experiment: as above
How it was run: as §1

Binder | SPOT peptide array binding signal intensity
EVTPKVPERPSRRKT | 420

target: CaFus1; experiment: as above
How it was run: as §1

Binder | SPOT peptide array binding signal intensity
EVTPKVPERPSRRKT | ≤ 0

target: CaHof1; experiment: as above
How it was run: as §1

Binder | SPOT peptide array binding signal intensity
EVTPKVPERPSRRKT | 4.88

target: CaHse1; experiment: as above
How it was run: as §1

Binder | SPOT peptide array binding signal intensity
EVTPKVPERPSRRKT | 316

target: CaLsb1; experiment: as above
How it was run: as §1

Binder | SPOT peptide array binding signal intensity
EVTPKVPERPSRRKT | ≤ 0

target: CaLsb4; experiment: as above
How it was run: as §1

Binder | SPOT peptide array binding signal intensity
EVTPKVPERPSRRKT | 6660

target: CaMyo5; experiment: as above
How it was run: as §1

Binder | SPOT peptide array binding signal intensity
EVTPKVPERPSRRKT | ≤ 0

target: CaNbp2; experiment: as above
How it was run: as §1

Binder | SPOT peptide array binding signal intensity
EVTPKVPERPSRRKT | 80.8

target: CaRvs167; experiment: as above
How it was run: as §1

Binder | SPOT peptide array binding signal intensity
EVTPKVPERPSRRKT | 177

target: CaRvs167-3; experiment: as above
How it was run: as §1

Binder | SPOT peptide array binding signal intensity
EVTPKVPERPSRRKT | 2

target: CaSho1; experiment: as above
How it was run: as §1

Binder | SPOT peptide array binding signal intensity
EVTPKVPERPSRRKT | ≤ 0

target: CaSla1-D1-D2; experiment: as above
How it was run: as §1

Binder | SPOT peptide array binding signal intensity
EVTPKVPERPSRRKT | 786

target: CaSla1-D3; experiment: as above
How it was run: as §1

Binder | SPOT peptide array binding signal intensity
EVTPKVPERPSRRKT | 0.5

target: ScAbp1; experiment: as above
How it was run: as §1

Binder | SPOT peptide array binding signal intensity
EVTPKVPERPSRRKT | 141

target: ScBbc1; experiment: as above
How it was run: as §1

Binder | SPOT peptide array binding signal intensity
EVTPKVPERPSRRKT | 2080

target: ScBem1-D1; experiment: as above
How it was run: as §1

Binder | SPOT peptide array binding signal intensity
EVTPKVPERPSRRKT | 10

target: ScBzz1-D1; experiment: as above
How it was run: as §1

Binder | SPOT peptide array binding signal intensity
EVTPKVPERPSRRKT | 57.5

target: ScBzz1-D2; experiment: as above
How it was run: as §1

Binder | SPOT peptide array binding signal intensity
EVTPKVPERPSRRKT | 11.8

target: ScCyk3; experiment: as above
How it was run: as §1

Binder | SPOT peptide array binding signal intensity
EVTPKVPERPSRRKT | 1.53e-05

target: ScFus1; experiment: as above
How it was run: as §1

Binder | SPOT peptide array binding signal intensity
EVTPKVPERPSRRKT | 5

target: ScHof1; experiment: as above
How it was run: as §1

Binder | SPOT peptide array binding signal intensity
EVTPKVPERPSRRKT | 11.5

target: ScHse1; experiment: as above
How it was run: as §1

Binder | SPOT peptide array binding signal intensity
EVTPKVPERPSRRKT | ≤ 0

target: ScLsb1; experiment: as above
How it was run: as §1

Binder | SPOT peptide array binding signal intensity
EVTPKVPERPSRRKT | 842

target: ScLsb2; experiment: as above
How it was run: as §1

Binder | SPOT peptide array binding signal intensity
EVTPKVPERPSRRKT | 508

target: ScLsb3; experiment: as above
How it was run: as §1

Binder | SPOT peptide array binding signal intensity
EVTPKVPERPSRRKT | 6280

target: ScLsb4; experiment: as above
How it was run: as §1

Binder | SPOT peptide array binding signal intensity
EVTPKVPERPSRRKT | 5280

target: ScMyo3; experiment: as above
How it was run: as §1

Binder | SPOT peptide array binding signal intensity
EVTPKVPERPSRRKT | 1.5

target: ScMyo5; experiment: as above
How it was run: as §1

Binder | SPOT peptide array binding signal intensity
EVTPKVPERPSRRKT | ≤ 0

target: ScNbp2; experiment: as above
How it was run: as §1

Binder | SPOT peptide array binding signal intensity
EVTPKVPERPSRRKT | 270

target: ScPex13; experiment: as above
How it was run: as §1

Binder | SPOT peptide array binding signal intensity
EVTPKVPERPSRRKT | 1490

target: ScRvs167; experiment: as above
How it was run: as §1

Binder | SPOT peptide array binding signal intensity
EVTPKVPERPSRRKT | 924

target: ScSho1; experiment: as above
How it was run: as §1

Binder | SPOT peptide array binding signal intensity
EVTPKVPERPSRRKT | 28.5

target: ScSla1-D1-D2; experiment: as above
How it was run: as §1

Binder | SPOT peptide array binding signal intensity
EVTPKVPERPSRRKT | 2340

target: ScSla1-D3; experiment: as above
How it was run: as §1

Binder | SPOT peptide array binding signal intensity
EVTPKVPERPSRRKT | 69.4

target: SpAbp1-D1; experiment: as above
How it was run: as §1

Binder | SPOT peptide array binding signal intensity
EVTPKVPERPSRRKT | 130

target: SpBbc1; experiment: as above
How it was run: as §1

Binder | SPOT peptide array binding signal intensity
EVTPKVPERPSRRKT | 1260

target: SpBzz1-D1; experiment: as above
How it was run: as §1

Binder | SPOT peptide array binding signal intensity
EVTPKVPERPSRRKT | 514

target: SpBzz1-D2; experiment: as above
How it was run: as §1

Binder | SPOT peptide array binding signal intensity
EVTPKVPERPSRRKT | ≤ 0

target: SpCyk3; experiment: as above
How it was run: as §1

Binder | SPOT peptide array binding signal intensity
EVTPKVPERPSRRKT | 0.75

target: SpHof1; experiment: as above
How it was run: as §1

Binder | SPOT peptide array binding signal intensity
EVTPKVPERPSRRKT | 25.4

target: SpHof1-2; experiment: as above
How it was run: as §1

Binder | SPOT peptide array binding signal intensity
EVTPKVPERPSRRKT | 74.4

target: SpHof1-3; experiment: as above
How it was run: as §1

Binder | SPOT peptide array binding signal intensity
EVTPKVPERPSRRKT | 73.8

target: SpHse1; experiment: as above
How it was run: as §1

Binder | SPOT peptide array binding signal intensity
EVTPKVPERPSRRKT | 51.2

target: SpLsb1; experiment: as above
How it was run: as §1

Binder | SPOT peptide array binding signal intensity
EVTPKVPERPSRRKT | 1550

target: SpLsb4; experiment: as above
How it was run: as §1

Binder | SPOT peptide array binding signal intensity
EVTPKVPERPSRRKT | 6800

target: SpMyo1; experiment: as above
How it was run: as §1

Binder | SPOT peptide array binding signal intensity
EVTPKVPERPSRRKT | 4.25

target: SpNbp2; experiment: as above
How it was run: as §1

Binder | SPOT peptide array binding signal intensity
EVTPKVPERPSRRKT | 9.5

target: SpPex13; experiment: as above
How it was run: as §1

Binder | SPOT peptide array binding signal intensity
EVTPKVPERPSRRKT | ≤ 0

target: SpRvs167; experiment: as above
How it was run: as §1

Binder | SPOT peptide array binding signal intensity
EVTPKVPERPSRRKT | 1310

target: SpSla1-D1-D2; experiment: as above
How it was run: as §1

Binder | SPOT peptide array binding signal intensity
EVTPKVPERPSRRKT | 48.5

target: SpSla1-D3; experiment: as above
How it was run: as §1

Binder | SPOT peptide array binding signal intensity
EVTPKVPERPSRRKT | 2
